In all, about 5,500 compounds went through this assay and about 2,000 (36%) were called active. About 18% were inconclusive and are not listed. Cut-off read from the data, not from the text of the source: active = normalized growth mostly below about 0.91 (no sharp cut-off); inconclusive = no clear call, values can overlap the other calls; inactive = mostly above about 0.92. The list shows a part of the results.
Experiment: chemical genetic growth profiling, strain panel (AID 1159580);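 note: tested at 20 µM; growth read once vehicle control cultures reached saturation at 30 °C; 1 = growth at the plate median or of vehicle wells; lower values mean less growth of the strain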
Settings: growth OD

Measured: normalized growth

CCCCCCCCCCCCCCCC[N+](C)(C)C
active: S. cerevisiae deletion strains, locus YJR075W, strain HOC1, hits give low values 0.0608 | S. cerevisiae deletion strains, locus YKL009W, strain mrt4, hits give low values 0.126 | S. cerevisiae deletion strains, locus YKL068W, hits give low values 0.057 | S. cerevisiae deletion strains, locus YKL085W, strain MDH1 (second series), hits give low values 0.0537 | S. cerevisiae deletion strains, locus YKL085W, strain MDH1, hits give low values 0.0537 | S. cerevisiae deletion strains, locus YKL160W, strain elf1, hits give low values 0.0583 | S. cerevisiae deletion strains, locus YKL190W, strain CNB1, hits give low values 0.0478 | S. cerevisiae deletion strains, locus YKR001C, strain vps1, hits give low values 0.0609 | S. cerevisiae deletion strains, locus YKR026C, strain gcn3, hits give low values 0.0627 | S. cerevisiae deletion strains, locus YKR091W, strain srl3, hits give low values 0.0569 | S. cerevisiae deletion strains, locus YLL001W, strain dnm1, hits give low values 0.0599 | S. cerevisiae deletion strains, locus YLL026W, hits give low values 0.0546 | S. cerevisiae deletion strains, locus YLL041C, strain sdh2, hits give low values 0.0568 | S. cerevisiae deletion strains, locus YLR027C, strain aat2, hits give low values 0.0555 | S. cerevisiae deletion strains, locus YLR039C, strain RIC1, hits give low values 0.0825 | S. cerevisiae deletion strains, locus YLR058C, strain SHM2, hits give low values 0.0453 | S. cerevisiae deletion strains, locus YLR102C, strain apc9, hits give low values 0.0605 | S. cerevisiae deletion strains, locus YLR113W, strain HOG1, hits give low values 0.113 | S. cerevisiae deletion strains, locus YLR221C, strain rsa3, hits give low values 0.0541 | S. cerevisiae deletion strains, locus YLR258W, strain gsy2, hits give low values 0.0561 | S. cerevisiae deletion strains, locus YLR262C, strain YPT6 (second series), hits give low values 0.0788 | S. cerevisiae deletion strains, locus YLR262C, strain YPT6, hits give low values 0.0977 | S. cerevisiae deletion strains, locus YLR268W, strain sec22, hits give low values 0.0658 | S. cerevisiae deletion strains, locus YLR320W, strain mms22, hits give low values 0.0733 | S. cerevisiae deletion strains, locus YLR330W, strain CHS5, hits give low values 0.0514 | S. cerevisiae deletion strains, locus YLR342W, strain FKS1 (second series), hits give low values 0.0636 | S. cerevisiae deletion strains, locus YLR342W, strain FKS1, hits give low values 0.0598 | S. cerevisiae deletion strains, locus YLR357W, strain rsc2, hits give low values 0.103 | S. cerevisiae deletion strains, locus YLR370C, strain arc18, hits give low values 0.061 | S. cerevisiae deletion strains, locus YLR371W, strain rom2, hits give low values 0.0606 | S. cerevisiae deletion strains, locus YLR384C, strain iki3, hits give low values 0.0599 | S. cerevisiae deletion strains, locus YLR418C, strain cdc73, hits give low values 0.0891 | S. cerevisiae deletion strains, locus YML016C, strain PPZ1, hits give low values 0.0596 | S. cerevisiae deletion strains, locus YML032C, strain rad52, hits give low values 0.0653 | S. cerevisiae deletion strains, locus YML120C, strain ndi1, hits give low values 0.0558 | S. cerevisiae deletion strains, locus YML124C, strain tub3, hits give low values 0.0593 | S. cerevisiae deletion strains, locus YMR058W, strain fet3, hits give low values 0.0569 | S. cerevisiae deletion strains, locus YMR078C, strain ctf18, hits give low values 0.0689 | S. cerevisiae deletion strains, locus YMR125W, strain sto1, hits give low values 0.0643 | S. cerevisiae deletion strains, locus YMR129W, hits give low values 0.0561 | S. cerevisiae deletion strains, locus YMR205C, strain PFK2, hits give low values 0.0755 | S. cerevisiae deletion strains, locus YMR223W, strain ubp8, hits give low values 0.0626 | S. cerevisiae deletion strains, locus YMR231W, strain pep5, hits give low values 0.0651 | S. cerevisiae deletion strains, locus YMR263W, strain SAP30, hits give low values 0.0582 | S. cerevisiae deletion strains, locus YMR307W, strain GAS1, hits give low values 0.119 | S. cerevisiae deletion strains, locus YNL067W, strain RPL9B, hits give low values 0.0498 | S. cerevisiae deletion strains, locus YNL071W, strain lat1, hits give low values 0.0578 | S. cerevisiae deletion strains, locus YNL128W, strain TEP1, hits give low values 0.0627 | S. cerevisiae deletion strains, locus YNL153C, strain GIM3, hits give low values 0.0486 | S. cerevisiae deletion strains, locus YNL183C, strain NPR1, hits give low values -0.00175 | S. cerevisiae deletion strains, locus YNL209W, strain ssb2, hits give low values 0.0612 | S. cerevisiae deletion strains, locus YNL233W, strain BNI4, hits give low values 0.053 | S. cerevisiae deletion strains, locus YNL248C, strain rpa49, hits give low values 0.0567 | S. cerevisiae deletion strains, locus YNL250W, strain rad50, hits give low values 0.0666 | S. cerevisiae deletion strains, locus YNL271C, strain bni1, hits give low values 0.0608 | S. cerevisiae deletion strains, locus YNL298W, strain CLA4, hits give low values 0.0592 | S. cerevisiae deletion strains, locus YNL307C, strain MCK1, hits give low values 0.0664 | S. cerevisiae deletion strains, locus YNL322C, strain KRE1 (second series), hits give low values 0.0599 | S. cerevisiae deletion strains, locus YNL322C, strain KRE1, hits give low values 0.0495 | S. cerevisiae deletion strains, locus YNR049C, strain mso1, hits give low values 0.0575 | S. cerevisiae deletion strains, locus YNR052C, strain pop2, hits give low values 0.0593 | S. cerevisiae deletion strains, locus YOL006C, strain TOP1, hits give low values 0.0794 | S. cerevisiae deletion strains, locus YOL012C, strain htz1 0.179 | S. cerevisiae deletion strains, locus YOL147C, strain pex11, hits give low values 0.0577 | S. cerevisiae deletion strains, locus YOR001W, strain rrp6, hits give low values 0.0595 | S. cerevisiae deletion strains, locus YOR061W, strain CKA2, hits give low values 0.0395 | S. cerevisiae deletion strains, locus YOR069W, strain VPS5, hits give low values 0.0494 | S. cerevisiae deletion strains, locus YOR070C, strain gyp1, hits give low values 0.0582 | S. cerevisiae deletion strains, locus YOR080W, strain dia2, hits give low values 0.0639 | S. cerevisiae deletion strains, locus YOR083W, strain WHI5, hits give low values 0.0574 | S. cerevisiae deletion strains, locus YOR106W, strain vam3, hits give low values 0.0616 | S. cerevisiae deletion strains, locus YOR136W, strain idh2, hits give low values 0.0711 | S. cerevisiae deletion strains, locus YOR144C, strain elg1, hits give low values 0.0571 | S. cerevisiae deletion strains, locus YOR184W, strain ser1, hits give low values 0.0671 | S. cerevisiae deletion strains, locus YOR231W, strain MKK1, hits give low values 0.0937 | S. cerevisiae deletion strains, locus YOR265W, strain rbl2, hits give low values 0.0534 | S. cerevisiae deletion strains, locus YOR270C, strain vph1, hits give low values 0.0651 | S. cerevisiae deletion strains, locus YOR290C, strain snf2, hits give low values 0.0594 | S. cerevisiae deletion strains, locus YOR316C, strain cot1, hits give low values 0.0575 | S. cerevisiae deletion strains, locus YPL051W, strain arl3, hits give low values 0.0558 | S. cerevisiae deletion strains, locus YPL055C, strain LGE1, hits give low values 0.0731 | S. cerevisiae deletion strains, locus YPL078C, strain atp4, hits give low values 0.0629 | S. cerevisiae deletion strains, locus YPL106C, strain sse1, hits give low values 0.0805 | S. cerevisiae deletion strains, locus YPL240C, strain hsp82, hits give low values 0.0545 | S. cerevisiae deletion strains, locus YPL241C, strain CIN2, hits give low values 0.0519 | S. cerevisiae deletion strains, locus YPL256C, strain CLN2, hits give low values 0.107 | S. cerevisiae deletion strains, locus YPR119W, strain clb2, hits give low values 0.0613 | S. cerevisiae deletion strains, locus YPR141C, strain kar3, hits give low values 0.0706 | S. cerevisiae deletion strains, locus YPR163C, strain tif3, hits give low values 0.0686 | S. cerevisiae deletion strains, locus YPR167C, strain met16, hits give low values 0.0617 | S. cerevisiae deletion strains, strain wtn01, hits give low values 0.0595 | S. cerevisiae strains, strain wild type, hits give low values 0.0507

From PubChem BioAssay AID1159580 (chemical genetic matrix, 2015)
